Source: PubChem BioAssay
In the library only some 7.3% were active in any assay of this set; here they are far more common.
Rab9 prom act: activators of Rab9 promoter. Potency, µM (series often up to 9.22 µM), for inactives: top-dose activation, negative = inhibition, hits mostly activators. AID 485297. 2.8% of 320,000 active. Huh7 Rab9 promoter-luciferase reporter, luminescence, 24 h; also: % of control where 0% means no effect; nearly all actives have a fitted effect of over 60% in size
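Cell-based reporter: Huh7 stable for Rab9 promoter-driven luciferase, plated in reduced-serum medium with 10% FBS at 1500 cells/well, compound-treated 24 h at 37 °C, luminescence read after 10 min reagent.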
NPC1 promoter act: activators of NPC1 promoter. Potency, µM (doses to about 9.22 µM), for the others: at the top dose activation, usual class: activators. 2.4% of 320,000 active. Huh7 NPC1 promoter luciferase reporter, 24 h; also: % of control where 0% means no effect; nearly all actives have a fitted effect of over 60% in size
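Quantitative HTS used a cell-based reporter: Huh7 cells stably bearing the NPC1 promoter upstream of luciferase were treated with compounds for 24 h, and promoter activation was read as luminescence.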
SMN2 splice up: increases expression of the SMN2 splice variant. HEK293 SMN2-luciferase splicing reporter, luminescence, 30-36 h. Potency, µM (series often up to 46.1 µM), without a hit: at the highest dose activity change, positive = activation, hits mostly activators. 2.8% of 210,000 active. AID 1458; also: % of control where 0% means no effect; nearly all actives have a fitted effect of over 55% in size
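qHTS luciferase splicing reporter: luminescence rises when SMN2 exon 7 is included in transfected HEK293 cells. Compound exposure lasted 30-36 h at 37C, with 4.5 mM final sodium butyrate as control, followed by a ONE-Glo read.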
FLuc counter: firefly luciferase modulation, counter-screen for miR-21 project. P08659. purified FLuc, Km substrates, luminescence inhibition. Potency, µM (highest dose often 57.5 µM), for inactives: at the highest dose activity change, negative = inhibition, hits mostly inhibitors. 6.9% of 360,000 active;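 also: plate controls were vehicle for no effect and reference inhibitor for full effect; nearly all actives have a fitted effect of over 55% in size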
Target sequence (P08659 whole entry, looked up): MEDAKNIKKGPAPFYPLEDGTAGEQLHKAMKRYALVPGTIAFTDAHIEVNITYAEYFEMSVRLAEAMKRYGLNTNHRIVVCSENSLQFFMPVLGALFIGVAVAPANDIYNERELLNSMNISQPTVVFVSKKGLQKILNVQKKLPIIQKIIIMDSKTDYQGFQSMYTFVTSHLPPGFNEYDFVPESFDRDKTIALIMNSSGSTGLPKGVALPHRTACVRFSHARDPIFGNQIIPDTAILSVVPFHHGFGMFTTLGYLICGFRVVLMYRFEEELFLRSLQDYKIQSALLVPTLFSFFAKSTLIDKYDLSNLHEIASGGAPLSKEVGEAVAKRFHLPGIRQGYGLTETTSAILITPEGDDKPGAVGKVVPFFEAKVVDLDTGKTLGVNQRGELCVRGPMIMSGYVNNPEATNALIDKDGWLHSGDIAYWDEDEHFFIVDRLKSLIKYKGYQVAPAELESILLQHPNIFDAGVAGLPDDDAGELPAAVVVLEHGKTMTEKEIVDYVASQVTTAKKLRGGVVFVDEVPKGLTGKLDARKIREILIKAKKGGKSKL
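Purified P. pyralis luciferase, 10 nM final, with Km-level 10 uM D-luciferin and 10 uM ATP in 50 mM Tris acetate pH 7.5, 10 mM Mg acetate, 0.01% Tween-20, 0.05% BSA; 6-point qHTS titration about 60 µM downward; luminescence read.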
ELG1 genotoxic: inducers of genotoxicity in HEK293T ELG1-luciferase cells; HEK293T ELG1-luciferase reporter, luminescence, 16 h; 1.3% of 330,000 active; Potency, µM (titrated, usually from 46 µM), for inactives: top-dose activity change, positive = activation, most hits filed as activators; also: % of control where 0% means no effect; nearly all actives have a fitted effect of over 60% in size
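Screening used a luciferase reporter fused to human ELG1 in HEK293T cells. Luminescence was read on a CCD plate imager after 16 hr exposure and 30 min ONE-Glo incubation.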
Luc counter: blocks Kinase-Glo luciferase, a counter-screen artifact; Q27757; Kinase-Glo luciferase, ATP luminescence, 8 min; 0.28% of 200,000 active; Potency, µM (series often up to 38.3 µM), without a hit: at the top dose activity change, negative = inhibition, hits mostly inhibitors; AID 1379; also: % is scaled to controls: 0 for no effect and ±100 for the full control effect; nearly all actives have a fitted effect of over 60% in size
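Light output from Kinase-Glo luciferase with luciferin and 10 uM ATP in 50 mM imidazole pH 7.2, KCl, MgCl2, Tween 20, BSA; compound pin-delivered, 8-min ambient incubation, then luminescence read.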
An asterisk follows results filed as active; [ ] = another dose, or the depositor's remark. Calls follow the shape of the dose curve; as a rule, active = well fitted curve in the direction sought with a large enough effect; inconclusive = small, poorly fitted or top-dose-only effect, or another doubt; inactive = no such curve, though single readings can be large; an effect the other way counts as inactive or inconclusive. Potency is read from the fitted curve at half-maximal effect.

O=[N+]([O-])c1cc(N=Nc2ccc3ccccc3c2)ccc1O was read as Rab9 prom act 2µM*, NPC1 promoter act 2.2µM*, FLuc counter 3.4µM* and ELG1 genotoxic inconclusive.
`COc1ccc(C)cc1C1=Nc2ccccc2C1(C)C` gave Rab9 prom act 2%, NPC1 promoter act -3%, SMN2 splice up -39%, FLuc counter -5%, ELG1 genotoxic 2% and Luc counter -6%.
`Cc1cc(C)cc(NC(=O)Nc2cccs2)c1` gave SMN2 splice up 15% and FLuc counter 9.5µM*.
CCn1cc(C(=O)O)c(=O)c2cc(F)c(N3CCN(C(=O)Nc4ccccc4)CC3)cc21 was read as Rab9 prom act 2%, NPC1 promoter act -3%, SMN2 splice up 18µM*, FLuc counter 0%, ELG1 genotoxic -36% and Luc counter -1%.
`CNc1nc(-c2ccc3c(c2)CCN3C(=O)c2ccccc2C)cs1` gave Rab9 prom act 2.2µM*, NPC1 promoter act 4µM*, SMN2 splice up 22µM*, FLuc counter 7.6µM*, ELG1 genotoxic inconclusive and Luc counter -8%.
Screening COC(=O)c1cc(C(=O)c2cc(F)ccc2O)cn2c(=O)c3c(C)c(C)sc3nc12 returned Rab9 prom act -1%, NPC1 promoter act -2%, FLuc counter inconclusive and ELG1 genotoxic -5%.
`O=C(NC1CC(=O)N(c2ccccc2)C1)c1ccc(S(=O)(=O)N2CCCCC2)cc1` (stereo unspecified) gave FLuc counter -9%.
CC(C)CSc1ccccc1NC(=O)c1sc2nc(-c3ccncc3)ccc2c1N was read as SMN2 splice up -2% and FLuc counter -1%.
O=C(O)c1cccc(NC(=O)c2cc(NC(=O)c3ccccc3)cc(NC(=O)c3ccccc3)c2)c1 was read as Rab9 prom act 3%, NPC1 promoter act 0%, FLuc counter inconclusive and ELG1 genotoxic 6%.
CN1/C(=C\C(=O)c2cccc([N+](=O)[O-])c2)Sc2ccccc21 was read as Rab9 prom act 2µM*, NPC1 promoter act 1.3µM*, FLuc counter 1.3µM* and ELG1 genotoxic 9.2µM*.
`Cc1cc(C)n(C(C)CC(=O)Nc2ccc(C)c(F)c2)n1` (stereo unspecified) gave FLuc counter -3%.
Screening CC(C)CC(=O)Nc1ccc(C(=O)Nc2cccc(O)c2)cc1 returned Rab9 prom act inconclusive, NPC1 promoter act 30%, FLuc counter 17µM*, ELG1 genotoxic inconclusive and Luc counter -4%.
For COc1cccc(C(=O)Nc2ccc3nc4n(c(=O)c3c2)CCCC4)c1 the results were Rab9 prom act inconclusive, NPC1 promoter act 26%, FLuc counter 17µM* and ELG1 genotoxic 0%.
`Cc1cc(/C=C2\SC(=S)NC2=O)c(C)n1-c1ccc(O)cc1` gave Rab9 prom act 1.8µM*, NPC1 promoter act 1.8µM*, FLuc counter 0.85µM* and ELG1 genotoxic inconclusive.
`O=C(Nc1nc2cc3c(cc2s1)OCCO3)c1cccc(N2C(=O)CCC2=O)c1` gave Rab9 prom act inconclusive, NPC1 promoter act inconclusive, FLuc counter 0.76µM* and ELG1 genotoxic 9%.
O=C(NCc1ccccc1)C(=O)Nc1cccc(C(=O)O)c1 was read as Rab9 prom act 0.32µM*, NPC1 promoter act 0.089µM*, FLuc counter 0.67µM* and ELG1 genotoxic -5%.
`O=C1O/C(=C/c2ccccc2)N=C1c1ccccc1` gave Rab9 prom act 0%, NPC1 promoter act -1%, SMN2 splice up 7%, FLuc counter 2.7µM*, ELG1 genotoxic 0% and Luc counter 0%.
Screening Cc1ccc(-c2cc(C(=O)Nc3nccs3)c3ccccc3n2)o1 returned Rab9 prom act -4%, NPC1 promoter act -3%, SMN2 splice up -34%, FLuc counter 11µM*, ELG1 genotoxic -8% and Luc counter -8%.
For CCN1C(=O)c2cccc3c(S(=O)(=O)Nc4nc(C)cs4)ccc1c23 the results were Rab9 prom act -2%, NPC1 promoter act -1%, SMN2 splice up 13µM*, FLuc counter 1%, ELG1 genotoxic inconclusive and Luc counter -3%.
O=C(/C=C/c1ccc([N+](=O)[O-])cc1)NCc1cccs1 was read as Rab9 prom act 0%, NPC1 promoter act -3%, SMN2 splice up -34%, FLuc counter inconclusive, ELG1 genotoxic 3% and Luc counter -2%.
`Cc1ccc(/C=C2/NC(=O)N(c3ccccc3)C2=O)o1` gave Rab9 prom act inconclusive, NPC1 promoter act 26%, SMN2 splice up -4%, FLuc counter inconclusive, ELG1 genotoxic inconclusive and Luc counter -3%.
`Cc1cccc(N2CCN(C(=O)CS(=O)(=O)c3cccc4nsnc34)CC2C)c1` (stereo unspecified) gave FLuc counter -8%.
`CCCCN(C)C(=O)CN1C(=O)c2cccnc2Oc2ccc(Cl)cc21` gave FLuc counter -2%.
`CC(C)(C)c1ccc(OCC(=O)Nc2ccncc2)c(Br)c1` gave Rab9 prom act -1%, NPC1 promoter act -2%, FLuc counter 21µM* and ELG1 genotoxic 1%.
For Oc1ccccc1N=Cc1sc2ccccc2c1Cl the results were Rab9 prom act -5%, NPC1 promoter act -5%, SMN2 splice up -1%, FLuc counter 2.1µM*, ELG1 genotoxic -2% and Luc counter -2%.
Screening COc1ccc(NC(=O)CSc2ccc(-c3cccs3)nn2)cc1 returned FLuc counter -9%.
For COc1ccccc1CN(C)C(=O)c1ccc(COc2ccccc2)cc1 the results were Rab9 prom act -1%, NPC1 promoter act 2%, FLuc counter -1% and ELG1 genotoxic -8%.
N#CCOc1ccc2oc(-c3ccco3)cc(=O)c2c1 was read as Rab9 prom act 2%, NPC1 promoter act 9%, SMN2 splice up -19%, FLuc counter 1%, ELG1 genotoxic -6% and Luc counter -18%.
`CCN(CC)c1ccc(C(=O)NNC(=O)CN2C(=O)NC(C)(c3ccccc3)C2=O)cc1` (stereo unspecified) gave Rab9 prom act -2%, NPC1 promoter act 2%, FLuc counter 5.4µM* and ELG1 genotoxic 8%.
Screening CCc1nn(CC(=O)N(C)Cc2ccccc2)c(=O)c2cc3sccc3n12 returned SMN2 splice up -11% and FLuc counter -10%.
